High-throughput results deposited in PubChem BioAssay by several laboratories.
A3G deaminase: APOBEC3G DNA deaminase inhibitors, primary screen, biochemical, fluorescence, single-stranded DNA substrate, uHTS | recombinant A3G, ssDNA deamination FAM/TAMRA fluorescence | 330,000 tested, 0.28% active | inhibition, % at 20 µM | DNA dC->dU-editing enzyme APOBEC-3G (Homo sapiens), Q9HC16;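 active = inhibition of at least 40% at 20 µM, with no more than 30% in the related APOBEC3A deaminase screen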
ADAM17 inh: ADAM17 inhibitors, primary screen, biochemical, QFRET | Disintegrin and metalloproteinase domain-containing protein 17 (Homo sapiens), P78536 | recombinant ADAM17, EDANS/DABCYL FRET peptide cleavage | inhibition, % at 6.95 µM | 370,000 tested, 0.83% active;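 active = inhibition above the mean of compounds lying between control limits plus 3 SD, set per campaign, cut at about 8.5% in these data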
APOBEC3A inh: APOBEC3A ssDNA deaminase inhibitors, primary screen, selectivity assay for APOBEC3G inhibitor project, biochemical, FAM/TAMRA oligo cleavage fluorescence; DNA dC->dU-editing enzyme APOBEC-3A (Homo sapiens), P31941; recombinant A3A, FAM/TAMRA ssDNA deamination fluorescence; inhibition, % at 20 µM; 330,000 tested, 0.41% active; AID 493011, 2011;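 active = at least 40% inhibition at 20 µM here, with at most 30% in a related deaminase screen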
NRP1-CendR mod: modulators of CendR peptide binding to NRP-1, primary screen, biochemical, fluorescence polarization, uHTS | Neuropilin-1 (Homo sapiens), O14786 | FAM-RPARPAR peptide binding to NRP-1 | inhibition, % at 25 µM | 360,000 tested, 0.85% active | AID 602438, 2012;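 active = inhibition or corrected inhibition above about 18%, plus a signal ratio from 0.5 to 1.5, limit read from the data, passing the limit was not always enough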
Target sequence (O14786 whole entry, looked up): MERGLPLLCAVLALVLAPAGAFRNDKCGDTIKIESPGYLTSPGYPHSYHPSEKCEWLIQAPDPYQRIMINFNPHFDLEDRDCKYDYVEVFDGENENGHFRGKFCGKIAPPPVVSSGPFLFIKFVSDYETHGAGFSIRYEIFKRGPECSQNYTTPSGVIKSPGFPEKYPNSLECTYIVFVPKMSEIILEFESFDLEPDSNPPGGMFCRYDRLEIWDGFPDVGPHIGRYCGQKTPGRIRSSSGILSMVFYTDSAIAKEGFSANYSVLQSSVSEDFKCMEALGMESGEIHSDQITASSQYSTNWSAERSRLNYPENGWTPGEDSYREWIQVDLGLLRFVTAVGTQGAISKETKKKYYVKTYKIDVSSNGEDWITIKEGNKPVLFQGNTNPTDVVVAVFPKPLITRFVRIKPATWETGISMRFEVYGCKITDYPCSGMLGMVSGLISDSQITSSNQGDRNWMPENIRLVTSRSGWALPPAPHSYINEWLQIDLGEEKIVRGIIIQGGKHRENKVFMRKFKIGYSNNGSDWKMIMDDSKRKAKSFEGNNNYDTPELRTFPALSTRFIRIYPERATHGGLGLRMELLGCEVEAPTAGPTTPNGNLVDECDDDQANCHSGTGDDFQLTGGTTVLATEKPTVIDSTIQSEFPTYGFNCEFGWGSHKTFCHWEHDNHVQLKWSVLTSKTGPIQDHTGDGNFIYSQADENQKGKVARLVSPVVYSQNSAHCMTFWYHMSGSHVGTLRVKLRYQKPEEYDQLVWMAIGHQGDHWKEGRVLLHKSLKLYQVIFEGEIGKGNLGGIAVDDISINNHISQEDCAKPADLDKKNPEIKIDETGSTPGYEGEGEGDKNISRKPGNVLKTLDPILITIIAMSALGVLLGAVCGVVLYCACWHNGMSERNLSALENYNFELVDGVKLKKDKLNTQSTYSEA
ADAM10 inh: human ADAM10 inhibitors, primary screen, biochemical, QFRET, HTS. Disintegrin and metalloproteinase domain-containing protein 10 (Homo sapiens), O14672. recombinant ADAM10, EDANS/DABCYL FRET peptide cleavage, 3 h. inhibition, % at 7 µM. 370,000 tested, 0.62% active. AID 720582, 2013;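 active = inhibition above a per-campaign cutoff equal to the mean of compounds falling between control-based bounds plus 3 SD, cut at about 20% in these data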
APOBEC3A confirm: APOBEC3A deaminase inhibitors, retest, confirmation, selectivity assay for APOBEC3G inhibitor project, biochemical, single concentration, fluorescence readout; shares compounds with APOBEC3A inh; recombinant A3A, ssDNA deaminase UDG fluorescence assay; inhibition, % at 20 µM; 1,400 tested, 63% active; AID 493151, 2011;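 active = inhibition reaching a set limit, 80% of the first screen's cutoff, at 20 µM in any replicate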
UDG ctr A3A: E. coli UDG inhibitors, confirmation, counter-screen for APOBEC3A inhibitor project, biochemical, single concentration, fluorescence, FAM/TAMRA oligo; shares compounds with APOBEC3A inh; UDG counterscreen, FAM/TAMRA uracil oligo fluorescence; inhibition, % at 20 µM; 1,000 tested, under 10 active; call rule not given here
Large screens that a line does not name were inactive (follow-up assays come after a bar, where shown). Shown are actives, neighbours in structure and some others; about 2.4% of the full set was active somewhere.

O=C(CCNS(=O)(=O)c1ccc2nsnc2c1)N1CCN(c2ccncc2)CC1	APOBEC3A inh 64 | APOBEC3A confirm inactive | UDG ctr A3A inactive
COC(=O)C1=C(C)N(Cc2cccc(C(F)(F)F)c2)C(=NCc2cc(OC)c(OC)c(OC)c2)NC1c1ccccc1C(F)(F)F (stereo not given)	none (no result: A3G deaminase, APOBEC3A inh, NRP1-CendR mod)
CN1OC[C@@H]2CN(C(=O)c3ccc([N+](=O)[O-])cc3)[C@H](c3ccccc3Br)C[C@@H]21	none (no result: A3G deaminase, APOBEC3A inh, NRP1-CendR mod)
CN(C(=O)COc1ccccc1)c1nnc(C23CC4CC(CC(C4)C2)C3)s1	NRP1-CendR mod 19
CCCCCCCCN1C(=O)[C@@H](CC(=O)N2CCCC2)C[C@@]2(C(=O)OC)C1=C[C@H](C(C)C)O[C@@H]2C1CC1	none (no result: A3G deaminase, APOBEC3A inh, NRP1-CendR mod)
CCCCN1CCN(C2=NC(=O)N(c3ccc(Br)cc3)C(=O)C2)CC1	none (no result: A3G deaminase, APOBEC3A inh, NRP1-CendR mod)
CNC(=S)NNC(=O)c1sc2cc(C(F)(F)F)cnc2c1-c1cccnc1	none
CC1(c2ccccc2)NC(=O)N(CC(=O)Nc2ccc(S(N)(=O)=O)cc2)C1=O (stereo not given)	none
CC1CCCCN1S(=O)(=O)c1ccc(N(C(=O)c2cnccn2)C(C(=O)NC2CCCCC2)c2cccs2)cc1 (stereo not given)	NRP1-CendR mod 28.4
CCCCn1c(N)c(N(CCOC)C(=O)c2cc(-c3ccco3)nc3ccccc23)c(=O)[nH]c1=O	APOBEC3A inh 42 | APOBEC3A confirm 30 | UDG ctr A3A inactive
Cc1ccc(C(=O)NCC(=O)Nc2ccncc2)cc1	none
COc1cc(/C=N/Nc2nc(N3CCCCC3)nc(N3CCCCC3)n2)ccc1OC(=O)c1ccco1	none (no result: ADAM17 inh, NRP1-CendR mod, ADAM10 inh)
CCC(/C=C1\Sc2ccc(OC)cc2N1CC)=C\c1sc2ccc(OC)cc2[n+]1CCCS(=O)(=O)[O-]	none
CCOc1ccc(N(CC(=O)Nc2ccc(C)c(C)c2)S(C)(=O)=O)cc1	APOBEC3A inh 46 | APOBEC3A confirm inactive
CCn1c(SC)nnc1-c1nn(-c2ccccc2)ccc1=O	APOBEC3A inh 57.9 | APOBEC3A confirm 66.3 | UDG ctr A3A inactive
O=C1NC(=O)/C(=C\c2ccc(Br)o2)S1	APOBEC3A inh 55 | APOBEC3A confirm inactive
COC(=O)C1CCC(=S)N1C(=O)c1ccccc1 (stereo not given)	none
CCCCCCCn1c2c(c(=N)c3ccccc31)CCC2	APOBEC3A inh 73.9 | APOBEC3A confirm 77.8 | UDG ctr A3A inactive
COc1cccc2sc(Nc3nc(-c4cc5ccccc5oc4=O)cs3)nc12	none (no result: A3G deaminase, APOBEC3A inh)
Cc1ccc2ncccc2c1NS(=O)(=O)c1ccccc1	APOBEC3A inh 43 | APOBEC3A confirm inactive
CC(Nc1cc(C)cc(C)c1)=[N+](C)CCNS(=O)(=O)c1ccc(Cl)cc1	APOBEC3A inh 45 | APOBEC3A confirm 67 | UDG ctr A3A inactive
CCCn1c2c(c(=N)c3c1CCC3)CCCC2	APOBEC3A inh 91.7 | APOBEC3A confirm 76.7 | UDG ctr A3A inactive
CCN1/C(=C/c2cc[n+](CCCS(=O)(=O)[O-])c3ccccc23)Sc2ccccc21	APOBEC3A inh 76 | APOBEC3A confirm 69 | UDG ctr A3A inactive
CC(=O)OC[C@H]1O[C@H](C#Cc2ccc(C(C)(C)C)cc2)C=C[C@H]1OC(=O)Nc1ccccc1	none (no result: A3G deaminase, APOBEC3A inh, NRP1-CendR mod)
C#Cc1cccc(N2C(=O)C3C4C=CC(C3C2=O)C2C(=O)N(c3cccc(C#C)c3)C(=O)C42)c1 (stereo not given)	NRP1-CendR mod 24.8 (no result: A3G deaminase, APOBEC3A inh)
Cc1ccc(C(C(=O)NC(C)(C)C)N(CC2CCCO2)C(=O)c2csnn2)cc1 (stereo not given)	none
CC[C@]12c3[nH]c4ccc(OC)cc4c3CCN1C(=O)C(CC(=O)NCc1cccc(C(F)(F)F)c1)C[C@@H]2C(=O)N1CCN(C(=O)c2ccco2)CC1 (stereo not given in full)	none
CCOc1ccc(N(CC(=O)Nc2ccccc2)S(C)(=O)=O)cc1	APOBEC3A inh 43 | APOBEC3A confirm 64 | UDG ctr A3A inactive
CCCCOc1ccc(C(=O)N/C(=C/C=C/c2ccccc2)C(=O)NCCO)cc1	none
Cc1cc(C)c(CSc2ncnc3nc[nH]c23)c(C)c1	APOBEC3A inh 53 | APOBEC3A confirm inactive
CSc1cccc(NC(=O)/C=C/c2ccccc2)c1	none
CCCCOc1ccc(C(=O)N/C(=C/C=C/c2ccccc2)C(=O)NCCCO)cc1	NRP1-CendR mod 22
CC(=O)Nc1sc2c(c1-c1nc(-c3ccccc3)cs1)CCN(C(C)C)C2	none (no result: A3G deaminase, APOBEC3A inh, NRP1-CendR mod)
Cc1ccc(NC(=O)C2CCCN2C(=O)c2cccs2)c(C)c1 (stereo not given)	APOBEC3A inh 51 | APOBEC3A confirm 59 | UDG ctr A3A inactive
CCCn1c2c(c(=N)c3c1CCC3)CCC2	APOBEC3A inh 71.1 | APOBEC3A confirm 75.3 | UDG ctr A3A inactive
COc1ccc(Cn2ccc3ccc(-c4ccc5ccn(Cc6ccc(C#N)cc6)c5c4)cc32)cc1	none (no result: A3G deaminase, APOBEC3A inh, NRP1-CendR mod)
CN(C)CCCN1C(=O)C(=O)/C(=C(/O)c2ccncc2)C1c1ccccc1 (stereo not given)	none
Cn1c(=O)n(C)c2cc(C(=O)O)ccc21	APOBEC3A inh 60 | APOBEC3A confirm inactive | UDG ctr A3A inactive
COc1ccccc1N=Nc1[nH]c2ccc(C)cc2c1O	APOBEC3A inh 66 | APOBEC3A confirm 53 | UDG ctr A3A inactive
CC(=O)NS(=O)(=O)c1ccc(NC(=O)c2ccc3c(c2)NC(=O)CS3)cc1	none
CC(=O)NCc1ccc(OCCCN2CCC(C(O)(c3ccccc3)c3ccccc3)CC2)cc1	none (no result: A3G deaminase, APOBEC3A inh, NRP1-CendR mod)
COC(=O)C[C@@H]1CC[C@@H]2[C@H](COc3ccc(NC(=O)Nc4c(C)noc4C)cc3C(=O)N2C)O1	none (no result: A3G deaminase, APOBEC3A inh, NRP1-CendR mod)
CCC(C)(C)C(=O)N1CCC(C(=O)NC2CCCc3ccccc32)CC1 (stereo not given)	none (no result: A3G deaminase, APOBEC3A inh, NRP1-CendR mod)
COc1ccc(CC(=O)N2CCC(c3ccccc3)C2)cc1 (stereo not given)	none
O=[N+]([O-])c1cc(S(=O)(=O)C(F)(F)F)ccc1N1CCN(c2ccccc2)CC1	none
Cc1cn([C@H]2C[C@H](O)[C@@H](CCC(=O)NCCc3ccc4ccccc4c3)O2)c(=O)[nH]c1=O	NRP1-CendR mod 22.0 (no result: A3G deaminase, APOBEC3A inh)
